# Data as given in PMC4552634, “A New Set of Chemical Starting Points with Plasmodium falciparum Transmission-Blocking Potential for Antimalarial Drug Discovery” (PLoS ONE, 2015).
# Among all 13,000 compounds or so, about 3,200 (25%) showed an effect of 50% or more. The list shows a part of the results.
# Tested on: P. falciparum stage V gametocytes
# Set-up: BacTiter-Glo ATP luminescence viability of purified stage V gametocytes in 384-well plates, per cent inhibition versus DMSO
# Conditions: 48 h, 5 µM; inhibitor
row,SMILES,% Inhibition [%]
1,O=C(Nc1ccc(-c2nc3ccccc3[nH]2)cc1)c1ccc(S(=O)(=O)N2CCc3ccccc32)cc1 [TCMDC-125713],-13.88
2,COc1ccc2nc(C)cc(NN=Cc3ccc(Cl)cc3)c2c1 [TCMDC-123971],99.29
3,Cc1cccc2nc(-c3cccc(-c4cccc(CNCC5CCCO5)c4)c3)[nH]c12.O=C(O)C(F)(F)F (stereo not shown) [TCMDC-133104],76.66
4,COc1cc(Cc2cnc(N)nc2N)cc(OCc2cccc(C(=O)O)c2)c1OC [TCMDC-137888],-0.7108
5,CCN(CC)CCN(Cc1ccc(-c2ccc(Cl)cc2)cc1)C(=O)Cn1c(CCc2cccc(F)c2F)nc(=O)c2ccccc21 [TCMDC-141054],39.4
6,COc1cc2nc(N3CCC(CNC(=O)c4ccc(-c5ccc(C#N)cc5C)cc4)CC3)nc(N)c2cc1OC [TCMDC-138735],105.2
7,OCC1CCN(Cc2ccc(-c3cccc(-c4nc5ccc(C(F)(F)F)cc5[nH]4)c3)cc2)CC1 [TCMDC-133130],-16.83
8,COc1ccc(NC(=O)c2c(NC(=O)c3cccs3)sc3c2CCCC3)cc1 [TCMDC-125745],-21.48
9,O=S(=O)(NCCN1CCCC1)c1cccc(-c2ccc(CNCc3ccccc3)cc2)c1 [TCMDC-132240],108.6
10,CCNc1cc(C(=O)N[C@@H](Cc2ccccc2)[C@H](O)CN[C@@H](C)c2cccc(OC)c2)cc(N2CCCC2=O)c1 [TCMDC-138824],-0.5109
11,Cc1[nH]c2ccccc2c1C(=O)C(C)Sc1nnc(-c2ccccc2F)o1 (stereo not shown) [TCMDC-125312],68.46
12,O=C(/C=C/c1cccc2c1OCO2)Nc1ccnc2ccncc12 [TCMDC-139845],-12.08
13,COc1ccc(CNCCCCCNCc2ccc(Cl)c(Cl)c2)cc1Cl [TCMDC-140365],23.3
14,CCOc1cc(C)ccc1C1CCN(CCCCNC(=O)c2nc(-c3ccc(C(F)(F)F)cc3)[nH]c2C)CC1 [TCMDC-138585],-10.92
15,Cc1[nH]c(C)c(-c2cc3ccccc3o2)c(=O)c1Cl [TCMDC-135948],11.96
16,Cc1cc(C(=O)NCc2ccc(-c3c(C)noc3C)cc2)n(-c2ccc(Cl)cc2)n1 [TCMDC-133781],35.85
17,CNCCNCc1cccc(-c2ccc(-c3nc4cc(C(F)(F)F)ccc4[nH]3)s2)c1.O=C(O)C(F)(F)F [TCMDC-132830],50.68
18,CCN(CC)CCCNc1nccc(N(C)c2ccc(NC(=O)Nc3cc(C(F)(F)F)ccc3F)cc2)n1 [TCMDC-141634],97.67
19,Oc1ccc2[nH]c(-c3ccc(F)cc3F)nc2c1CN1CCC(O)(c2ccccc2)CC1 [TCMDC-136532],-67.95
20,O=[N+]([O-])c1cccc(NC(=S)N2CCCN(Cc3ccc(Cl)cc3Cl)CC2)c1 [TCMDC-141017],68.72
21,CCN1CCN(c2ccc(NC(=O)c3cc4c(C)nn(-c5ccccc5)c4s3)cc2C)CC1 [TCMDC-125105],8.854

row,SMILES,% Inhibition [%]
1,Cc1sc(C)c(CNCCCNc2cc(=O)c3ccccc3[nH]2)c1Br [TCMDC-140765],-54.98
2,O=c1cc(NCCCN(Cc2ccccc2)Cc2ccccc2)[nH]c2ccccc12 [TCMDC-139368],-49.11
3,N#CCSc1nnc(-c2ccccc2)c2ccccc12 [TCMDC-123867],67.4
4,Cc1cccc2[nH]c(-c3cccc(-c4cccc(CN5CCN(c6ccncc6)CC5)c4)c3)nc12 [TCMDC-132910],41.94
5,c1ccc(CNCc2ccc(-c3cccc(-c4nc5ccccc5[nH]4)c3)cc2)cc1 [TCMDC-132545],18.29
6,CCN(CC)CCN(Cc1ccc(-c2ccc(C(F)(F)F)cc2)cc1)C(=O)Cn1c(CCc2cccc(F)c2F)c(C)c(=O)c2ccccc21 [TCMDC-141313],76.85
7,COc1ccc2nccc([C@@H](O)CN3CCC(NC(=O)c4cc5cccnc5[nH]4)CC3)c2c1 [TCMDC-140768],6.193
8,Cc1ccc(CNC(=O)c2cnc(N3CCN(c4ccncc4)CC3)c(Cl)c2)cc1 [TCMDC-134626],3.173
9,O=C(NCc1cccc(C(F)(F)F)c1)C1CCCN(C(=O)c2ccc(O)c(-c3ccc(Cl)c(Cl)c3)c2)C1 (stereo not drawn) [TCMDC-140885],20.85
10,Cc1cc(C2CCN(CCCCNC(=O)c3ccc(-c4ccc(C#N)cc4)cc3)CC2)c(C)cc1O [TCMDC-138817],-58.22
11,Cc1[nH]c(C)c(-c2ccc(OCc3ccccc3C(F)(F)F)nc2)c(=O)c1Br [TCMDC-135796],65.1
12,O=[N+]([O-])c1cccc(NC(=S)N2CCCN(Cc3ccc(C(F)(F)F)cc3)CC2)c1 [TCMDC-141016],26.08
13,Cc1nc(N)nc(N)c1OCCCOc1cccc(Cl)c1Cl [TCMDC-131369],-7.285
14,COc1ccc(NC(=O)NC2CCN(c3ccnc4cc(Cl)ccc34)CC2)cc1 [TCMDC-133573],-92.42
15,CN1CCN(Cc2ccc(-c3ccc4c(Nc5cc(O)c(F)cc5Cl)ccnc4c3)o2)CC1 [TCMDC-138486],4.683
16,COc1cc(OC)cc(-c2nn(-c3ccc([N+](=O)[O-])cc3Cl)c(=S)n2Cc2ccco2)c1 [TCMDC-135128],93.16
17,Oc1ccc(-c2nc3c4cc(I)ccc4c4ccc(I)cc4c3[nH]2)cc1 [TCMDC-124199],-25
18,C=C1C(C(=O)OCC)=CN(CC)c2cc(O[C@H]3CCN(C(=O)OC(C)(C)C)C3)ccc21 [TCMDC-135646],47.67
19,CC[C@H](NC(=O)c1c(CCCN2CCN(c3ccccc3)CC2)c(-c2ccccc2)nc2cc(O)ccc12)c1ccccc1 [TCMDC-139302],9.444
20,O=C(Nc1cccc(-c2ccc(-c3nc4ccccc4[nH]3)s2)c1)c1ccncc1 [TCMDC-136956],6.685
21,O=C(NC1CCC(N2CCN(c3cccc4[nH]ccc34)CC2)CC1)c1cc2cccnc2[nH]1 (stereo not shown) [TCMDC-134216],-40.15

row,SMILES,% Inhibition [%]
1,O=C(c1cncc(-c2ccccc2)c1)N(Cc1cncn1Cc1ccccc1F)CC1CC1 [TCMDC-132464],14.15
2,CC(C)(C)Oc1ccc(CC2NC3(C(=O)N(Cc4ccc(C(C)(C)C)cc4)c4ccccc43)C3C(=O)N(c4ccc(Br)cc4)C(=O)C23)cc1 (stereo not shown) [TCMDC-139774],1.203
3,COc1ccc2nccc([C@@H](O)CN3CCC(NCc4ccc5c(n4)NC(=O)CS5)C(F)C3)c2c1 (stereo partly shown) [TCMDC-141718],-27.67
4,CCCCCCCOc1ccc(NC(=O)Nc2ccc(Cn3ncc(N4CCCNCC4)c(Cl)c3=O)cc2)cc1 [TCMDC-133318],42.33
5,COc1ccc(Nc2nc(C)cc(NC3CCCC3)n2)cc1 [TCMDC-133465],24.25
6,N#Cc1ccc2c(c1)CN(CCC1CCC(NC(=O)c3cc4ccccc4cc3N)CC1)CC2 (stereo not shown) [TCMDC-139164],18.76
7,Clc1ccccc1CN1CCC(NCc2cccc(-n3ccnc3)c2)CC1 [TCMDC-141672],86.45
8,COc1cccc(CN2CCCC(COC(c3ccc(F)cc3)c3ccc(F)cc3)C2)c1O (stereo not shown) [TCMDC-136038],-18.09
9,CC(=O)Nc1nc(C(=O)Nc2ccc(-c3cccc(-c4nc5ccccc5[nH]4)c3)cc2)cs1 [TCMDC-137120],25.25
10,Fc1ccc(-c2cncc(Nc3ccncc3)n2)cc1 [TCMDC-134499],21.35
11,Nc1c2c(nc3ccc(NC(=O)c4ccccc4)cc13)CCCC2 [TCMDC-139043],28.63
12,N#CC(c1ccc(Br)cc1)c1ccc2c(C(F)(F)F)cc(C(F)(F)F)nc2n1 (stereo not shown) [TCMDC-123754],9.304
13,CCCCCCN(CCCCCC)CCCCNc1c2ccc(Cl)cc2nc2ccc(OC)cc12 [TCMDC-137520],100.6
14,Fc1cc(Cl)ccc1Nc1ccnc2cc(-c3ccc(CNCCN4CCOCC4)o3)ccc12 [TCMDC-138397],-18.32
15,Cc1cc(=O)c(-c2ccc(Oc3cccc(OC(F)(F)F)c3)cc2)c(C)[nH]1 [TCMDC-137266],80.76
16,CN1CCC(COC(=O)C(O)(c2ccccc2)c2ccccc2)C1 (stereo not drawn) [TCMDC-131375],2.294
17,O=S(=O)(Nc1cccc(CCN2CCC(N3CCCCC3)CC2)c1)c1ccccc1C(F)(F)F [TCMDC-134070],2.875
18,O=[N+]([O-])c1cccc(C=NNc2nc(Nc3ccccc3)nc(Nc3ccccc3)n2)c1 [TCMDC-125797],40.05
19,C=CCc1cc(SC)ccc1Oc1ccc(N)cc1 [TCMDC-137690],-96.62
